The values below come from PubChem BioAssay AID1845224 (National Center for Advancing Translational Sciences (NCATS), 2023).

Molecules are shown by their SMILES. Inconclusive results are not listed. A call without a number means that no potency is given here. Activity calls are given as the source filed them. The call rests on the fitted dose curve; in most records, active means well fitted curve in the direction sought with a large enough effect; inconclusive means small, poorly fitted or top-dose-only effect, or another doubt; inactive means no such curve, though single readings can be large or run the other way.
Potency means the concentration at half of the fitted maximal effect.

The test deals with NanoLuc luciferase (engineered Oplophorus gracilirostris luciferase). Nature of the test: Confirmatory Nanoluciferase (NLuc) qHTS assay for identification of artifact compounds. As to conditions: secreted NLuc in S16 cell medium, luminescence, 5 min; series mostly up to 39 µM. The method in brief: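 Conditioned medium from NLuc-expressing S16 cells (diluted 1:55) was incubated with compounds for 15 min at room temperature. Nano-Glo substrate (1:100) was then added, and luminescence was read after 5 min.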
Consider `O=C(CSc1ccnc(=O)[nH]1)NCc1ccc(F)cc1`, for which the Potency result was “inactive”.

In the case of `CCCn1c(C)nc2c(N3CCCN(Cc4ccccc4)CC3)nc(C)nc21`, the Potency result was “inactive”. Turning to `COc1cccc(N2CCN(c3c4c(nc5nncn35)CCC4)CC2)c1`, the Potency result is “inactive”.

On to `CNS(=O)(=O)c1cn(CC(=O)N2CCN(c3ccc(C(C)=O)cc3)CC2)cc1S(=O)(=O)NC`, for which the Potency result is “inactive”.

As for `CCOC(=O)C1CCN(C(=O)Cn2c(=O)oc3cc(S(=O)(=O)N4CCC(C)CC4)ccc32)CC1`, the Potency entry was “inactive”. With `Oc1ccc(CCc2c(F)cccc2F)c2cccnc12` the entry was “inactive”; with `O=C(CSc1nc(-c2ccccc2)cn1-c1ccccc1)Nc1ccccc1`, “inactive”; with `Cc1oc(-c2cccc(Br)c2)nc1CSc1nc2ncccc2[nH]1`, 8.64 µM (active). As for `CCCN(C(=O)Cc1c(C(=O)O)[nH]c2ccc(Cl)cc12)c1ccc(OCC)cc1`, the Potency result was “inactive”.

Turning to `O=C1NC(=O)/C(=C/c2cccn2-c2ccc(P(=O)(O)O)cc2)N1`, the Potency result is “inactive”.

As for `O=S(=O)(Nc1cccc2cccnc12)c1ccccc1`, the Potency result is “inactive”.

As for `CCc1ccc2oc(C(=O)Nc3cc(Cl)ccc3OC)cc(=O)c2c1`, the Potency entry is “inactive”. Under `CCCN(CCC)CCNC(=O)CN1C(=O)COc2ccc(S(=O)(=O)N3CCC(C)CC3)cc21` stands “inactive”; under `COc1ccc(C2Nc3ccccc3C(=O)N2CC(C)(C)C)cc1COc1ccc(NC(C)=O)cc1` (configuration not stated), “inactive”. In the case of `Fc1ccc(-c2cc(-c3nc(-c4ccc(Cl)cc4)no3)[nH]n2)cc1`, the Potency entry was “inactive”.

Consider `CCCCCCCCCCCCCC(=O)N[C@@H](C)[C@H](O)c1ccccc1`, for which the Potency result is “inactive”.

For `O=C(O)c1cc(F)c(S(=O)(=O)N2CCN(S(=O)(=O)c3ccc4c(c3)OCCO4)CC2)cc1F`, the Potency entry is “inactive”.
